In all, about 47,000 compounds went through this assay and about 3,100 (6.6%) were called active. The full list was thinned out, with actives kept by preference. A number with no mark means an inactive call. Cut-off read from the data, not from the text of the source: active = inhibition above about 30%; inactive = the rest.
What follows are compounds tested against Ubiquitin carboxyl-terminal hydrolase 17-like protein 5 (Homo sapiens) (UniProt A8MUK1) (assay: inhibitors of human USP17 deubiquitinase (AID 1645855)). Conditions: purified USP17, Ub-rhodamine cleavage fluorescence, 3 h; at 50 µM; active compounds read high.
Chain of Ubiquitin carboxyl-terminal hydrolase 17-like protein 5 (Homo sapiens) (A8MUK1 whole entry, looked up): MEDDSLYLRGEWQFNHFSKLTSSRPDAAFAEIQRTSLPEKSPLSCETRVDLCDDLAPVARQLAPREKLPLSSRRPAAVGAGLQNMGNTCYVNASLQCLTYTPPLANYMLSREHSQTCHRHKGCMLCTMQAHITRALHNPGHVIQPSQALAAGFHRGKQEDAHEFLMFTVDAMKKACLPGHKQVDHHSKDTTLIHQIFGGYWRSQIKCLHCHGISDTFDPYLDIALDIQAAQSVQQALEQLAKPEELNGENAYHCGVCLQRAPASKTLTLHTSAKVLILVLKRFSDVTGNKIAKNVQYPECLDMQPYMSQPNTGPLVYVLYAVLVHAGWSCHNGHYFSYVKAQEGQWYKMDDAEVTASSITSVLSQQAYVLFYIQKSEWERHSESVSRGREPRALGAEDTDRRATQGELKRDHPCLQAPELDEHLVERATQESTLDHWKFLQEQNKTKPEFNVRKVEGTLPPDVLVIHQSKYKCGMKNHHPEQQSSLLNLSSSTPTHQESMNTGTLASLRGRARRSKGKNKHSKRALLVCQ

Row | SMILES | inhibition
1 | Cc1ccc2occ(CC(=O)Nc3sc4c(c3C(=O)NCc3cccnc3)CCCC4)c2c1 | 33.6% (active)
2 | COc1cnc(CSc2nccc(C)n2)cc1OCC(=O)Nc1ccc(C)cc1C | 2.43%
3 | Cc1sc(NC(=O)c2ccc(S(=O)(=O)N(C)CC3CCCO3)cc2)c(C(N)=O)c1C (stereo not drawn) | 40.5% (active)
4 | O=C(CN1CCN(c2ccccc2)CC1)c1ccccc1 | -12.9%
5 | COc1ccc(C(=O)Nc2cc(=O)[nH]c3nc(Cc4ccccc4)nn23)cc1 | -0.0855%
6 | COc1ccc(CCNC(=O)c2ccc3ccccc3c2)cc1OC | -2.29%
7 | CC(=O)Nc1ccc(C(=O)CSc2nc3ccc(C)cc3[nH]2)cc1 | 12.1%
8 | COc1ccc(NC(=O)c2cc(=O)[nH]c3ccccc23)cc1S(=O)(=O)N1CCOCC1 | -3.19%
9 | Cc1cc(C)c(Cn2cccc2C2=NC(Cc3ccccc3)CO2)c(C)c1 (stereo not drawn) | 7.3%
10 | O=C(Nc1ccc2cn[nH]c2c1)c1cnn(-c2ccccc2)n1 | 38.2% (active)
11 | CC1CCN(S(=O)(=O)c2cccn(CC(=O)Nc3ccc(F)cc3)c2=O)CC1 | -5.61%
12 | CCOC(=O)C1(Cc2cc(-c3ccccc3F)no2)CCN(CC)CC1 | -12.6%
13 | COc1ccccc1NC(=O)C1=C(C)Nc2ncnn2C1c1ccc(C)o1 (stereo not drawn) | 0.179%
14 | COc1cccc(-c2cn3c4c(=O)n(C)c(=O)n(C)c4nc3n2-c2ccc(OC)c(OC)c2)c1 | 20.6%
15 | CCc1cc(C2CCCN2S(=O)(=O)c2ccc(C(C)C)cc2)on1 (stereo not drawn) | 9.48%
16 | CC1CCN(c2nc(F)c3c(c2F)S(=O)(=O)CCN3Cc2cccnc2)CC1 | 50.9% (active)
17 | Cc1c(Cl)c([N+](=O)[O-])nn1CCCC(=O)NC(C)c1ccccc1 (stereo not drawn) | -29.5%
18 | CC(C)Oc1ccc(CNC(=O)C2CCCN(c3ccc(N4CCOCC4)nn3)C2)cc1 (stereo not drawn) | -6.08%
19 | CCOc1ccccc1NC(=O)COc1cccc2c1OC(C)(C)C2 | 8.61%
20 | Cc1ccc(CS(=O)(=O)c2cn(CC(=O)N3CCCCC3)c3ccccc23)cc1 | -20.5%
21 | O=c1oc2cccnc2n1Cc1ccccc1F | 13%
22 | N#Cc1cccc(NC(=O)COC(=O)c2cc3ccccc3oc2=O)c1 | 3.87%

Row | SMILES | inhibition
23 | CSc1nccc(-c2ccc(F)cc2)c1C#N | 82.5% (active)
24 | COc1ccc(CNC(=O)c2ccccc2N2C(=O)N3CCc4c([nH]c5ccccc45)[C@@]3(C)C2=O)cc1 | 56.3% (active)
25 | O=S(=O)(Cc1ccccc1)N1CC2(CCN(CC3CCCC3)CC2)C1 | 0.208%
26 | CCC(=O)c1ccc(OCC(=O)Nc2ccc3nc(C)sc3c2)cc1 | 5.34%
27 | N#Cc1ccc(-c2csc(COc3ccccc3Cl)n2)cc1 | 35% (active)
28 | CNc1nc2c(c(=O)n1-c1ccccc1OC)CCN(C(=O)N1CCOCC1)C2 | -2.32%
29 | O=C(Nc1ccc(Cl)c(S(=O)(=O)N2CCOCC2)c1)c1cc(-c2ccccc2Cl)nc2ccccc12 | -12.8%
30 | Cc1cc(-c2nnc(SCC(=O)Nc3ccc(Br)c(C)c3)n2N)n[nH]1 | 23.4%
31 | COc1ccc(-c2nc(C3CC(=O)N(c4ccccc4)C3)no2)cc1 (stereo not drawn) | 7.38%
32 | COc1ccc(CC(=O)Nc2cnc(-c3ccccc3)nc2)cc1 | 2.89%
33 | CC(O)CNc1ncnc2c1oc1nc(C(C)C)c3c(c12)CCC3 (stereo not drawn) | 3.5%
34 | O=C(NCc1ccccc1)c1c(O)c2cnn(Cc3ccccc3)c2[nH]c1=O | 33.7% (active)
35 | CC(=O)CSc1nnc(-c2ccccc2Br)o1 | 2.6%
36 | Cc1cccc(NC(=O)C2CN(S(C)(=O)=O)c3ccccc3O2)c1C (stereo not drawn) | -4.9%
37 | CCN1CCC2(CC1)OC(=O)C(C)=C2C(=O)Nc1cc(C)ccc1C | -4.59%
38 | COc1cccc(NC(=O)c2ccc3c(c2)N(S(C)(=O)=O)CC3)c1 | 30.4% (active)
39 | COc1nc(OC)nc(N2CCC(c3nc(C)cc(-c4ncc[nH]4)n3)CC2)n1 | -10.1%
40 | O=C(CCc1nnc2ccc(N3CCCCC3)nn12)Nc1ccc(S(=O)(=O)N2CCCCCC2)cc1 | 16.3%
41 | COc1ccc(CCNC(=O)CCCn2c(=O)c3ccccc3n(CC(=O)OCc3ccccc3)c2=O)cc1OC | 40.5% (active)
42 | N#Cc1ccccc1Cn1c(=O)n(CCCC(=O)NCc2ccc(F)cc2)c(=O)c2ccccc21 | 30.8% (active)
43 | O=c1c2cnc(N3CCCCC3)nc2ccn1Cc1cccnc1 | -8.83%
44 | COc1ccc(C(=O)O)cc1S(=O)(=O)Nc1ccc(-c2ccccc2)cc1 | -9.74%

Row | SMILES | inhibition
45 | Cn1c(=O)c2ncn(CC(=O)Nc3ccc(-c4nc5ccccc5o4)cc3)c2n(C)c1=O | 8.05%
46 | Cn1ccnc1CN1C(=O)CO[C@H]2CN(Cc3ccc4c(c3)OCO4)C[C@H]21 | 4.69%
47 | Cn1nc(C(=O)NCCN2CCOCC2)c2c1-c1ccccc1CC2 | 2.07%
48 | CCN(CC)S(=O)(=O)c1cc(C(=O)Nc2ccc(-c3cn4ccsc4n3)cc2)ccc1Cl | 16.3%
49 | CSc1ccccc1NC(=O)c1ccc(N2CCCC2)nn1 | 56.7% (active)
50 | Cc1sc(NC(=O)CCc2ccccc2)nc1-c1ccc2c(c1)N(C)C(=O)CO2 | -15.7%
51 | COc1ccc(NS(=O)(=O)c2cc(NC(=O)/C=C/c3cccc(OC)c3)ccc2OC)cc1 | -3.35%
52 | CCn1c(CC(=O)Nc2ccccc2)nnc1SCC(=O)N1CCOCC1 | 1.1%
53 | CN(C)C(=O)C1CN(Cc2cccc(C#N)c2)Cc2ccnn2C1 (stereo not drawn) | -3.45%
54 | Cc1ccc(-n2c3c(c(=O)[nH]c2=O)CN(Cc2ccco2)CN3)cc1 | -9.75%
55 | CC(C)OC(=O)c1cc2c(ccn2-c2ccc(F)cc2)n1Cc1ccccn1 | 9.79%
56 | CC(C)C(=O)Oc1cn(CCCN2CCCC2=O)c2nc(C(C)C)n3c4ccccc4nc3c12 | -84.6%
57 | Cc1ccc(CNc2nnc(-c3nnc(C)o3)c3ccccc23)cc1 | 3.95%
58 | COc1ccc(CCNC(=O)Cn2c(=O)n(CC3CCC(C(=O)NC4CCCC4)CC3)c(=O)c3ccccc32)cc1OC (stereo not drawn) | 9.89%
59 | CCS(=O)(=O)n1nc(NCc2ccccc2)nc1NCc1ccccc1 | 1.97%
60 | COc1ccc(OC)c(CNC(=O)c2nnc(C(=O)Nc3ccc(F)cc3)s2)c1 | 14.8%
61 | CCCCCCSc1ncnc2c1sc1nc(-c3ccccc3)c3c(c12)CC(C)(C)OC3 | 3.28%
62 | Cc1ccc2nc(CCC(=O)NCc3ccc(F)cc3F)n(C)c(=O)c2c1 | 10.9%
63 | COc1ccc(NC(=O)c2sc(N3CCOCC3)nc2-c2ccccc2)c(OC)c1 | 52.7% (active)
64 | Cc1ccc(-c2nc(-c3cccc(-c4ccnn4C)c3)no2)cc1 | 5.04%
65 | O=C(O)COc1ccccc1C(c1c[nH]c2ccccc12)c1c[nH]c2ccccc12 | -15.6%
66 | COc1ccc(-c2cc(C(=O)Nc3cccc(C)c3C)c3ccccc3n2)cc1OC | -1.61%

Row | SMILES | inhibition
67 | Cc1noc(C2(NC(=O)Cc3ccccc3C)CCCCC2)n1 | -5.54%
68 | COc1ccc2ncc(S(=O)(=O)c3ccccc3)c(N3CCOCC3)c2c1 | -6.05%
69 | CC(C(=O)NCCCN1CCOCC1)C1CCN(C(=O)c2cc3ccccc3[nH]2)CC1 (stereo not drawn) | -0.784%
70 | O=C(Cc1cccc(C(F)(F)F)c1)Nc1cccn2ncnc12 | -3.85%
71 | CCOc1ccc(NC(=S)Nc2ccc(Cc3ccncc3)cc2)cc1 | 7.13%
72 | Cc1csc(C2(NC(=O)Cc3cc(C)on3)CCCC2)n1 | 31.4% (active)
73 | O=C(COC(=O)CCc1nc2ccccc2c(=O)[nH]1)Nc1ccc(N2CCOCC2)cc1 | -1.46%
74 | CC(C)c1noc(-c2ccc(OCC(=O)Nc3ccccc3Br)cc2)n1 | -2.89%
75 | O=C(NC1CCCC1)C1c2cc(Br)ccc2OCC(=O)N1C1CCCC1 (stereo not drawn) | -0.00685%
76 | Cc1cccc(NC(=O)c2csc(-c3cn(C)c4ncccc34)n2)c1 | 2.63%
77 | Cc1nc(-c2cccc(NC(=O)C3CCN(c4ccccc4)C3=O)c2)no1 (stereo not drawn) | 52.3% (active)
78 | O=C(CN1CCC(Nc2nc3c(c(=O)[nH]2)CCCC3)CC1)Nc1ccccc1[N+](=O)[O-] | 14%
79 | Cc1ccc(C(=O)N(Cc2cc(=O)[nH]c3ccccc23)C(C)C)cc1F | 0.00655%
80 | O=S1(=O)c2ccccc2O[C@H]2CCN(c3ncccn3)CC[C@@H]2N1Cc1cccnc1 | -37.6%
81 | O=C(Cc1nnc2c(-c3nc(C4CC4)no3)cccn12)Nc1ccccc1 | 69.9% (active)
82 | COc1cccc(N2CCN(C(=O)C3CCN(c4ncnc5onc(C)c45)CC3)CC2)c1 | -20.4%
83 | COc1ccc2[nH]cc(CCNC(=O)Cc3csc(-c4cc(OC)c(OC)c(OC)c4)n3)c2c1 | 8.14%
84 | CN1Cc2c(C(=O)NCC3CCCO3)ncn2-c2ccccc2S1(=O)=O (stereo not drawn) | -13.6%
85 | C[C@H](NC(=O)c1ccc2c(c1)OCO2)c1nc2cc(-c3ccc(F)cc3)ncn2n1 | 35% (active)
86 | O=C(O)c1c2c(nc3ccccc13)/C(=C/c1ccc(F)cc1)CCC2 | 4.5%
87 | CNC(=O)c1cnc2scc(-c3ccccc3)n2c1=O | 1.82%
88 | O=C(NCC1CC1)c1nc(-c2ccc3[nH]ccc3c2)no1 | -9.5%

From PubChem BioAssay AID1645855 (Buhrlage Lab, Dana-Farber Cancer Institute and Novartis …, 2021)
